Sampled rows, rich in hits. Any-hit rate of the full collection: about 2.9%.
A549 tox-1: kills or reduces viability of A549 cells in Nrf2 counter-screen. Potency, µM (doses to about 46 µM), for inactives: at the highest dose activity change, negative = cytotoxicity, actives largely listed as inhibitors. AID 504648. A549 ARE-Fluc cells, CellTiter-Fluor viability, 18-24 h. actives 0.16% (n = 390,000); note: % is set by controls: 0 for no effect and ±100 for the full control effect
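Cytotoxicity counterscreen: CellTiter-Fluor fluorescence was measured in A549 ARE_Fluc cells after 18-24 h of compound exposure in a concentration series. The subsequent BugLite luminescent read reports ARE-luciferase activity.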
Nrf2 activator: Nrf2 pathway activation | AREc32 ARE-luciferase reporter (MCF7-derived line), luminescence, 24 h | Potency, µM (titrated, usually from 46.1 µM), for the others: at the highest dose activation, most hits filed as activators | actives 0.31% (n = 410,000) | AID 624171; note: % of control where 0% means no effect; nearly all actives have a fitted effect of over 65% in size
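Reporter line AREc32 (ARE-Fluc), seeded overnight in OPTI-MEM with 5% FBS; compound pin-transferred, 24 hr at 37 deg C, 5% CO2; luminescent read-out.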
S2 tox: viability counter-screen for ATXN expression inhibitors | Potency, µM (titrated, usually from 56.7 µM), most hits filed as cytotoxic | S2 cells (HEK-293 line with an ATXN2-luciferase reporter) viability, CellTiter-Fluor protease fluorescence, 24 h | AID 651635 | actives 0.49% (n = 400,000); note: nearly all actives have a fitted effect of over 40% in size
ATXN2 expr inh: ATXN2 expression inhibition; HEK-293 ATXN2-luciferase reporter, luminescence, 24 h; actives 0.72% (n = 360,000); AID 1745845; Potency, µM (top dose mostly 57 µM), for inactives: at the top dose activity change, negative = inhibition, most hits filed as inhibitors; note: % is set by controls: 0 for no effect and ±100 for the full control effect; nearly all actives have a fitted effect of over 55% in size
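qHTS (up to 57 uM final) was run with 24 h compound exposure of reporter cells at 37 °C. Each well was multiplexed: SteadyGlo luminescence measured ATXN2-luciferase expression after a fluorogenic Gly-Phe-AFC viability readout (25 uM final).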
Nrf2 inh: blocks Nrf2 signaling; A549 ARE-Fluc reporter, luciferase luminescence, 18-24 h; Potency, µM (top dose mostly 46 µM), for inactives: top-dose activity change, negative = inhibition, usual class: inhibitors; actives 2.1% (n = 360,000); note: % is set by controls: 0 for no effect and ±100 for the full control effect; nearly all actives have a fitted effect of over 60% in size
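Nrf2 activity is the BugLite luminescence, read 15 min after reagent at room temperature, following CellTiter-Fluor cytotoxicity readout (30 min, 37C). Compound titrations were applied for 18-24 h to 5000 A549 ARE_Fluc cells/well in 5% FBS OPTI-MEM.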
FLuc enzyme inh: blocks purified firefly luciferase in Nrf2 counterscreen; shares compounds with Nrf2 inh; purified firefly luciferase, luminescence inhibition; Potency, µM (titrated, usually from 57.5 µM), for the others: at the top dose activity change, negative = inhibition, hits mostly inhibitors; actives 4% (n = 1,400); AID 720522; note: % is set by controls: 0 for no effect and ±100 for the full control effect; nearly all actives have a fitted effect of over 65% in size
Target sequence (P08659 whole entry, looked up): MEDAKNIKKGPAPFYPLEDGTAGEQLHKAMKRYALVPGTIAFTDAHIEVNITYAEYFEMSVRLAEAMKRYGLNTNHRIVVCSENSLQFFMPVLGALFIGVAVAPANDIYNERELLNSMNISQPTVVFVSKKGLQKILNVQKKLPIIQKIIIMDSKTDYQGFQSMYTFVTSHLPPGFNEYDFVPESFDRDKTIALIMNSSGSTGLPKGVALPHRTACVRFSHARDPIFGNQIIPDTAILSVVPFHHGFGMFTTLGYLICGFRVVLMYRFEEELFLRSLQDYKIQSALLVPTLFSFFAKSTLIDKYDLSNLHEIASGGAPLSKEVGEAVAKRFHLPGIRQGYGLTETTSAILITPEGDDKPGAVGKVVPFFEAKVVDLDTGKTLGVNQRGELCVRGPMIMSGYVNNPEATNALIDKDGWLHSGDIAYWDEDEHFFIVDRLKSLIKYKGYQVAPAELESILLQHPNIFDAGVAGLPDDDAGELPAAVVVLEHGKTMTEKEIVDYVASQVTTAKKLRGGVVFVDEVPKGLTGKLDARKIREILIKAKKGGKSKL
A549 tox-2: A549 cytotoxicity, Nrf2 inhibitor counterscreen; shares compounds with Nrf2 inh; A549 ARE-Fluc cells, cytotoxicity counterscreen; Potency, µM (top dose mostly 46.1 µM), for inactives: at the top dose activity change, negative = cytotoxicity, most hits filed as inhibitors; actives 2% (n = 1,400);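 note: cells exposed to compounds for 18 to 24 hours; % is set by controls: 0 for no effect and ±100 for the full control effect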
Nrf2 ARE inh: reduces Nrf2 ARE reporter signal in A549 cells. AID 720524. Potency, µM (highest dose often 46.1 µM), inactives show at the highest dose activity change, negative = inhibition, actives largely listed as inhibitors. actives 74% (n = 1,400). shares compounds with Nrf2 inh. A549 ARE-firefly luciferase reporter, luminescence; note: % is set by controls: 0 for no effect and ±100 for the full control effect; nearly all actives have a fitted effect of over 65% in size
* marks the source's active call; other numbers are inactive results; i = inactive; ? = inconclusive; . = not tested or not shown; [ ] = another dose, or the depositor's remark. Calls come from the whole dose curve; as a rule, active = well fitted curve in the direction sought with a large enough effect; inconclusive = small, poorly fitted or top-dose-only effect, or another doubt; inactive = no such curve, though single readings can be large; an effect the other way counts as inactive or inconclusive. Potency is the fitted concentration of half-maximal effect.

SMILES	A549 tox-1	Nrf2 activator	S2 tox	ATXN2 expr inh	Nrf2 inh	FLuc enzyme inh	A549 tox-2	Nrf2 ARE inh
Cc1cc(S(=O)(=O)NCc2ccncc2)c(C)cc1Br	-7.8%	0.0%	i	-15.4%	4.11µM*	-0.9%	-4.0%	?
COc1cc(Cl)c(C)cc1NC(=O)c1cnn(-c2ccc(F)cc2F)c1C1CCN(C(=O)OC(C)(C)C)CC1	3.1%	0.8%	.	.	?	.	.	.
CCOC(=O)C1CCCN(C(=O)c2cnn(-c3ncc4c(n3)-c3ccccc3CCC4)c2C2CC2)C1 (stereo not drawn)	.	.	i	.	.	.	.	.
Cc1ccc(C(=O)Oc2cc(N)n(S(=O)(=O)c3ccc(C)cc3)n2)cc1	-4.7%	-2.5%	i	-12.2%	1.16µM*	-2.8%	-0.5%	4.61µM*
CC12Cc3ccc4ccccc4c3C=C1C[N+](C)(C)C2 (stereo not drawn)	-18.9%	-0.5%	i	-10.5%	1.3µM*	-0.4%	-7.1%	18.4µM*
O=C1c2ccccc2-n2c1nc1ccccc1c2=O	-19.7%	4.3%	i	-6.5%	5.17µM*	-26.4%	16.4µM*	6.51µM*
Cc1ccc(CNc2cccnc2)cc1	4.7%	-0.1%	i	.	2.5%	.	.	.
CCN(CC)S(=O)(=O)c1ccc(NC(=O)c2ccc(CN3CCOCC3)cc2)cc1	-4.2%	0.1%	i	?	3.66µM*	1.3%	-7.1%	3.66µM*
CCOC(=O)c1ccc(N2C(=O)c3[nH]nc(-c4ccc(OC)cc4)c3C2c2ccccc2Cl)cc1 (stereo not drawn)	-0.4%	-0.8%	i	4.7%	8.6%	.	.	.
CCCC(C)NC(=O)COc1ccc(Sc2ccc(OCC(=O)NC(C)CCC)cc2)cc1 (stereo not drawn)	-0.3%	-0.9%	i	-20.2%	3.66µM*	3.7%	-0.5%	.
COc1cc(NC(=O)c2cccc(COCC(F)(F)C(F)F)c2)cc(OC)c1OC	1.6%	-0.3%[9.22 µM]	?	-8.0%	9.2µM*	-7.2%	-0.2%	-11.5%
CC(=O)OC1CC[C@@]2(C)C(CCC3C2CC(=O)[C@@]2(C)C3CC3CC(C)=CC(=O)C32)C1 (stereo partly drawn)	-3.3%	-1.1%	i	.	-0.8%	.	.	.
COc1ccc(OC)c(-n2cnc3cc(C(=O)NC4CCCC4)ccc32)c1	-2.6%	3.6%	i	-5.8%	.	.	.	.
CC(C)CCNC(=O)C(c1ccncc1)N(Cc1cccs1)C(=O)Cn1nnc(-c2ccc(F)cc2)n1 (stereo not drawn)	?	9.2%	i	?	2.59µM*	-2.6%	?	1.46µM*
COc1ccc([N+](=O)[O-])cc1NC(=O)c1ccc(CN(c2ccccc2)S(C)(=O)=O)cc1	3.2%	0.3%[9.22 µM]	?	-8.7%	-17.3%	.	.	.
O=C(CN1C(=O)NC2(CCCC2)C1=O)Nc1ccccc1	-0.7%	0.1%	i	2.8%	5.1%	.	.	.
CCCCCn1c(CCCNC(=O)c2cccc(C)c2)nc2ccccc21	?	-4.6%	?	-10.6%	?	.	.	.
Cc1c(C(=O)NCc2ccccc2Cl)sc2nc3n(c(=O)c12)CCCCC3	-12.8%	5.0%	i	8.8%	4.61µM*	-26.2%	-0.6%	-11.5%
COc1ccccc1/C=N/NC(=O)C(=O)Nc1ccccc1OC(F)(F)C(F)F	0.4%	0.8%	i	5.2%	2.4%	.	.	.
CC(=O)Nc1ccc(-c2csc(NC(=O)CC(NC(C)=O)c3ccccc3)n2)cc1 (stereo not drawn)	0.7%	0.3%	i	-3.5%	0.1%	.	.	.
CCO/N=C/C1=C(O)C(C(=O)OC)C(C)(C)CC1=O (stereo not drawn)	-7.6%	0.0%	i	-5.3%	11.5%	.	.	.
